The campaign covered roughly 52,000 compounds. About 4,300 (8.3%) were called active. No stated cut-off is given here; in the data, active means survival mostly below about 52% (no sharp cut-off); inactive means mostly above about 56%. What follows is part of a selection rich in actives, with near analogues and random picks from the rest.
Test system: DeltatarO mutant
Test: S. aureus survival, RN4220 and DeltatarO strains – OD600, teichoic acid synthesis inhibitors, primary screen (AID 463173)
Conditions: S. aureus RN4220 wild type/DeltatarO growth, OD600, 18 h, active compounds read low, screened at 18.75 µg/mL (by protocol)

| Structure (SMILES) | survival |
| --- | --- |
| CCC(=O)N1CCc2cc(OC)c(OC)cc2C1COc1ccc2c(C)cc(=O)oc2c1 (stereo unspecified) | 136% (inactive) |
| CC(=O)c1cccc(NC(=O)c2ccc(Cl)c(S(=O)(=O)N3CCOCC3)c2)c1 | 73% (inactive) |
| CSc1ncc(C(=O)N2CCN(c3cc(C)ccc3C)CC2)c(C)n1 | 72% (inactive) |
| O=S(=O)(NCCc1nnc2ccc(SCc3ccc(Cl)cc3Cl)nn12)c1ccccc1 | 37% (active) |
| COc1ccc2nc(NS(=O)(=O)Cc3ccccc3)sc2c1 | 75% (inactive) |
| CC1CCCCN1CCCNC(=O)c1cc(Sc2cccc(Cl)c2)nc2ccccc12 (stereo unspecified) | 68% (inactive) |
| COc1cccc(CNC(=O)c2ccc3c(c2)N(C)C(=O)C2CCCCN32)c1 (stereo unspecified) | 72% (inactive) |
| COc1ccc(-c2nnc(SCC(=O)Nc3cccc(C(F)(F)F)c3)nc2-c2ccc(OC)cc2)cc1 | 87% (inactive) |
| CC1CCN(c2ccc(NC(=O)c3cccc(Cl)c3)cc2C(=O)O)CC1 | 87% (inactive) |
| CC(C)c1ccccc1NC(=O)C(Cc1c[nH]c2ccccc12)NC(=O)OC(C)(C)C (stereo unspecified) | 162% (inactive) |
| Cc1c(Cl)cccc1NC(=O)NCCOCCn1c(=O)oc2ccccc21 | 51% (inactive) |
| O=C(CSc1nc2c([nH]c3ccccc32)c(=O)n1-c1ccccc1)N1CCCCC1 | 73% (inactive) |
| CCCS(=O)(=O)Nc1cccc(-c2cn3ccsc3n2)c1 | 134% (inactive) |
| CCNc1nc(NCC)nc(N(n2cnnc2)S(=O)(=O)c2ccc(C)cc2)n1 | 1% (active) |
| CC(C)NC(=O)c1nn(C)c2c1CS(=O)(=O)c1ccccc1-2 | 51% (active) |
| Cc1ccc(NC(=O)C2CCCN(c3ncnc4c3nc3n4CCCCC3)C2)c(Br)c1 (stereo unspecified) | 87% (inactive) |
| O=C(CSc1nnnn1C1CCCC1)c1ccc2c(c1)OCCO2 | 70% (active) |
| Cc1ccc(C)c(Cn2c(=O)n(-c3ccccc3)c(=O)c3c4c(sc32)CCCC4)c1 | 120% (inactive) |
| Cc1cc(N2CCN(C)CC2)nc2ccc(NC(=O)Nc3cccc(Cl)c3)cc12 | 70% (inactive) |
| Cc1ccc(CCNC(=O)c2ccc3c(c2)N(Cc2ccc(F)cc2)CCS3)cc1 | 71% (inactive) |
| CCc1ccc(NC(=O)CN(c2ccc(C)cc2)S(=O)(=O)c2c(C)nn(C)c2C)cc1 | 56% (inactive) |
| Cn1cc(-c2cc3n(n2)CCC(=O)N3CCCC(=O)Nc2ccccc2F)c2ccccc21 | 134% (inactive) |
| Cc1ccc(C(c2nnnn2C2CCCC2)N2CCc3ccccc32)cc1 (stereo unspecified) | 100% (inactive) |

| Structure (SMILES) | survival |
| --- | --- |
| O=C(CN1C(=O)C(c2ccc(F)cc2)=NC12CCCCCC2)Nc1ccccc1Cl | 84% (inactive) |
| CCOc1ccc(NC(=O)C(=O)NCCc2csc(-c3ccc(F)cc3)n2)cc1 | 82% (inactive) |
| Cc1ccc(S(=O)(=O)NC2CCCCC2)c2nsnc12 | 78% (inactive) |
| CCc1ccc(C2CC(=O)N(c3cccc(C(F)(F)F)c3)C3=C2C(=O)OC3)cc1 (stereo unspecified) | 57% (active) |
| Cc1ccc(-c2nc3ccccn3c2Nc2ccc3c(c2)OCCO3)s1 | 79% (inactive) |
| CCOc1ccc2oc(=O)cc(CN3CCN(C(=O)c4ccc(F)cc4)CC3)c2c1 | 31% (active) |
| CC(C)(C)OC(=O)N1CCC(c2c(C(=O)NCc3ccccn3)cnn2-c2ccccc2)CC1 | 101% (inactive) |
| COc1ccc(NC(=O)CCSc2nc(-c3ccco3)cc(C(F)(F)F)n2)cc1OC | 50% (inactive) |
| Cc1ccc(C)c2sc(N3CCN(C(=O)c4ccco4)CC3)nc12 | 134% (inactive) |
| Cc1nnc2c(N3CCN(c4ccccc4F)CC3)nc3ccc(C(=O)c4ccccc4)cc3n12 | 93% (inactive) |
| Cc1ccccc1NS(=O)(=O)c1ccc2[nH]cc(C(=O)NC(C)c3ccccc3)c(=O)c2c1 (stereo unspecified) | 90% (inactive) |
| Cc1cc(C)n2nc(C(=O)N/N=C/c3ccncc3)nc2n1 | 76% (inactive) |
| CCN1c2ccccc2-c2nc(SCC(=O)Nc3cc(OC)cc(OC)c3)ncc2S1(=O)=O | 37% (active) |
| Cc1ccc(CNS(=O)(=O)c2ccc(F)c(C(=O)Nc3ccc(C)c(F)c3)c2)cc1 | 46% (active) |
| COCCn1c(SCC(=O)Nc2ccc(F)c(Cl)c2)nc2c(oc3ccccc32)c1=O | 44% (active) |
| CC(C)NC(=O)Cn1ncn2c(cc3cc(F)ccc32)c1=O | 82% (inactive) |
| COc1ccc(OC)c(NC(=O)c2c(C)oc3ncnc(N4CCOCC4)c23)c1 | 134% (inactive) |
| Fc1ccc(Cc2cn3cc(-c4ccc(F)cc4)nc3s2)cc1 | 61% (inactive) |
| COc1ccc(N(C(=O)COc2ccccc2OC)S(=O)(=O)c2ccc(Cl)cc2)cc1 | 71% (inactive) |
| Cc1ccccc1Cn1c2ccccc2c2cnn(CC(=O)N3CCC(C)CC3)c(=O)c21 | 41% (inactive) |
| COc1c(C)cc(Br)cc1C(=O)Nc1ccc(-c2nc3ncccc3o2)cc1 | 50% (inactive) |
| CCOc1ccccc1CNC(=O)Cn1nc(N2CCN(c3ccccc3)CC2)ccc1=O | 84% (inactive) |
| CC1=Nc2cc(C(=O)N3CCC(C)CC3)ccc2Sc2ccc(Cl)cc21 | 90% (inactive) |

Source: PubChem BioAssay AID463173 (ICCB-Longwood Screening Facility, Harvard Medical School, 2010)
